The supplement of paper PMC10849652
Targets with a hit are over-represented here; the source holds about 7,900 in all. About 0.6% of all pairs of compound and target were hits.

Legend:
Assay in all cases: log2 fold change, soluble protein after heating vs DMSO (PISA); higher = thermal stabilisation; K562 cells, 10 uM, 30 min; active = over 0.2 and 3.5 SD of the protein, either way, in both replicates (recomputed)
[1] = compound: CC[C@@H]1C(=O)N(C)c2cnc(Nc3ccc(C(=O)NC4CCN(C)CC4)cc3OC)nc2N1C1CCCC1
Method in brief: (§1)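 K562 cells (2×10^6 cells/mL) were treated with 10 μM compound for 30 min, and aliquots were heated for 3 min over 48°C-58°C. Pooled aliquots were extracted in PBS with 0.5% NP-40 at 4°C, and the supernatant after 21,000xg for 90 min was measured by TMTpro 16plex LC-MS/MS with channel sums equalised. Reported thermal stability, relative to control samples and from duplicates, is a log2 fold change.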

[2] = compound: CC[C@@H]1C(=O)N(C)c2cnc(Nc3ccc(C(=O)N[C@H]4CC[C@H](N5CCN(CC6CC6)CC5)CC4)cc3OC)nc2N1C(C)C [volasertib]
Method in brief: as §1

[3] = compound: CC[C@H](C)N1C=C(C2=C(C=C(C=C21)C3=CN=C(C=C3)N4CCNCC4)C(=O)NCC5=C(C=C(NC5=O)C)C)C
Method in brief: as §1

[4] = compound: CC[C@H](C)[C@@H](C(=O)N[C@@H]([C@@H](C)O)C(=O)N[C@@H](CC(C)C)C(=O)[C@]1(CO1)C)NC(=O)[C@H]([C@@H](C)CC)N(C)C(=O)C [epoxomicin]
Method in brief: as §1

[5] = compound: CCn1c(C(=O)N(C2CC2)C2CC2)cc2c3c(ncn3C)c(Nc3cc(C)n(C)n3)nc21
Method in brief: as §1

[6] = compound: CCn1cc(-c2ccnc3[nH]c(-c4cccc(CN(C)C)c4)cc23)c(-c2ccc(NC(=O)N(C)C)cc2)n1
Method in brief: as §1

[7] = compound: CN(C)CC(=O)Nc1ccc2[nH]c(=O)c3ccccc3c2c1
Method in brief: as §1

[8] = compound: CN(CCOC1=CC=C(C=C1)C[C@H]2C(=O)NC(=O)S2)C3=CC=CC=N3 (racemic) [rosiglitazone]
Method in brief: as §1

[9] = compound: CN1C2=C(C3=C1C(=O)N(N=C3)CC4=CC(=CC=C4)N)SC(=C2)S(=O)C
Method in brief: as §1

[10] = compound: CN1CCC(CNc2ccc3ncc(-c4cccc(OC(F)(F)F)c4)n3n2)CC1
Method in brief: as §1

[11] = compound: CN1CCN(CCOc2cc(OC3CCOCC3)c3c(Nc4c(Cl)ccc5c4OCO5)ncnc3c2)CC1 [saracatinib]
Method in brief: as §1

[12] = compound: CN1CCN(c2nc(C3=C(c4c[nH]c5ccccc45)C(=O)NC3=O)c3ccccc3n2)CC1 [sotrastaurin]
Method in brief: as §1

[13] = compound: CN1CC[C@H](c2c(O)cc(O)c3c(=O)cc(-c4ccccc4Cl)oc23)[C@H](O)C1 [alvocidib]
Method in brief: as §1

[14] = compound: CN1CCc2c(c3ccccc3n2Cc2ccc(C(=O)NO)cc2)C1 [Tubastatin A]
Method in brief: as §1

[15] = compound: CNC(=O)C1=CC=CC=C1NC2=NC(=NC=C2Cl)NC3=C(C=C(C=C3)N4CCOCC4)OC
Method in brief: as §1

[16] = compound: CNC(=O)c1ccc(Nc2ncc(C(F)(F)F)c(NCc3nccnc3N(C)S(C)(=O)=O)n2)cc1 [defactinib]
Method in brief: as §1

[17] = compound: CNCc1ccc(-c2[nH]c3cc(F)cc4c3c2CCNC4=O)cc1 [rucaparib]
Method in brief: as §1

[18] = compound: CNc1nc(-c2ccc3c(N)n[nH]c3c2)cc(N2C[C@@H](C(=O)NC3CCCCC3)CC[C@H]2C)n1
Method in brief: as §1

[19] = compound: COC(=O)N[C@@H](C)CNc1nccc(-c2cn(C(C)C)nc2-c2cc(Cl)cc(NS(C)(=O)=O)c2F)n1 [encorafenib]
Method in brief: as §1

[20] = compound: COC(=O)[C@H](CCSC)NC(=O)C1=C(C=C(C=C1)NC[C@H](CS)N)C2=CC=CC=C2
Method in brief: as §1

Measured: log2 fold change

ATOX1 (UniProt O00244)
inactive: [1] 0.009 | [2] 0 | [3] -0.015 | [4] 0.107 | [5] 0.016 | [6] -0.079 | [7] 0.056 | [8] 0.012 | [9] -0.023 | [10] 0.094 | [11] -0.042 | [12] -0.054 | [13] -0.106 | [14] 0.062 | [15] 0.001 | [16] -0.117 | [17] -0.09 | [18] -0.046 | [19] 0.047 | [20] -0.105

ARL3 (UniProt P36405)
Sequence of UniProt P36405 (P36405 whole entry, looked up): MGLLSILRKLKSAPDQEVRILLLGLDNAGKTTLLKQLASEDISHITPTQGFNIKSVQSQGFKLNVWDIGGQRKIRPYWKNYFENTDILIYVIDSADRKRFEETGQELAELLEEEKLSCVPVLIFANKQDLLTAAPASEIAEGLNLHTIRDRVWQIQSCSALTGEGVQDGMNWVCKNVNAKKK
inactive: [1] 0.036 | [2] 0.046 | [3] 0.001 | [4] -0.01 | [5] -0.001 | [6] -0.005 | [7] -0.014 | [8] 0.008 | [9] -0.098 | [10] -0.018 | [11] 0.021 | [12] -0.008 | [13] -0.01 | [14] -0.012 | [15] -0.025 | [16] -0.025 | [17] -0.033 | [18] -0.035 | [19] -0.022 | [20] 0.022

AP2A2 isoform 2 (UniProt O94973)
inactive: [1] 0.026 | [2] -0.021 | [3] 0 | [4] 0.048 | [5] 0.01 | [6] -0.012 | [7] 0 | [8] 0.012 | [9] 0.008 | [10] 0.089 | [11] 0.006 | [12] -0.028 | [13] 0.052 | [14] 0.022 | [15] 0.022 | [16] -0.006 | [17] 0.077 | [18] -0.053 | [19] -0.002 | [20] -0.008

ARFGAP2 (UniProt Q8N6H7)
Sequence of UniProt Q8N6H7 (Q8N6H7 whole entry, looked up): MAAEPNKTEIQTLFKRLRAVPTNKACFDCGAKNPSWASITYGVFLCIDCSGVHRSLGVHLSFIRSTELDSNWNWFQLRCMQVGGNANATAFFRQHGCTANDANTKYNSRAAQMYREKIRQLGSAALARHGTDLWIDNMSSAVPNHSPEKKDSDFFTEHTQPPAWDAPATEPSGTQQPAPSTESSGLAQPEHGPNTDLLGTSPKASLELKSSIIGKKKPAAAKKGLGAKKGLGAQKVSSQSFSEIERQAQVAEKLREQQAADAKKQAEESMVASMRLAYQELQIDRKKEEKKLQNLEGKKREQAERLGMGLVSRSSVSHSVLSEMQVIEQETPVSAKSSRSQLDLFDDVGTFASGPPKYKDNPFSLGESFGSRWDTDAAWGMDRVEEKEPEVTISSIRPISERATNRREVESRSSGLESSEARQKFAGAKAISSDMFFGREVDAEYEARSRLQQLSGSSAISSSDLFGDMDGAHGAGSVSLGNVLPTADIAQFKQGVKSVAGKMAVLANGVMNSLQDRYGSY
active: [2] -0.257
inactive: [1] -0.052 | [3] 0.067 | [4] 0.009 | [5] -0.037 | [6] 0.023 | [7] 0.017 | [8] 0.038 | [9] -0.015 | [10] -0.068 | [11] 0.037 | [12] -0.051 | [13] -0.083 | [14] 0.03 | [15] 0.025 | [16] -0.023 | [17] 0.017 | [18] 0.017 | [19] 0.05 | [20] -0.02

ABCC5 (UniProt O15440)
Sequence of UniProt O15440 (O15440 whole entry, looked up): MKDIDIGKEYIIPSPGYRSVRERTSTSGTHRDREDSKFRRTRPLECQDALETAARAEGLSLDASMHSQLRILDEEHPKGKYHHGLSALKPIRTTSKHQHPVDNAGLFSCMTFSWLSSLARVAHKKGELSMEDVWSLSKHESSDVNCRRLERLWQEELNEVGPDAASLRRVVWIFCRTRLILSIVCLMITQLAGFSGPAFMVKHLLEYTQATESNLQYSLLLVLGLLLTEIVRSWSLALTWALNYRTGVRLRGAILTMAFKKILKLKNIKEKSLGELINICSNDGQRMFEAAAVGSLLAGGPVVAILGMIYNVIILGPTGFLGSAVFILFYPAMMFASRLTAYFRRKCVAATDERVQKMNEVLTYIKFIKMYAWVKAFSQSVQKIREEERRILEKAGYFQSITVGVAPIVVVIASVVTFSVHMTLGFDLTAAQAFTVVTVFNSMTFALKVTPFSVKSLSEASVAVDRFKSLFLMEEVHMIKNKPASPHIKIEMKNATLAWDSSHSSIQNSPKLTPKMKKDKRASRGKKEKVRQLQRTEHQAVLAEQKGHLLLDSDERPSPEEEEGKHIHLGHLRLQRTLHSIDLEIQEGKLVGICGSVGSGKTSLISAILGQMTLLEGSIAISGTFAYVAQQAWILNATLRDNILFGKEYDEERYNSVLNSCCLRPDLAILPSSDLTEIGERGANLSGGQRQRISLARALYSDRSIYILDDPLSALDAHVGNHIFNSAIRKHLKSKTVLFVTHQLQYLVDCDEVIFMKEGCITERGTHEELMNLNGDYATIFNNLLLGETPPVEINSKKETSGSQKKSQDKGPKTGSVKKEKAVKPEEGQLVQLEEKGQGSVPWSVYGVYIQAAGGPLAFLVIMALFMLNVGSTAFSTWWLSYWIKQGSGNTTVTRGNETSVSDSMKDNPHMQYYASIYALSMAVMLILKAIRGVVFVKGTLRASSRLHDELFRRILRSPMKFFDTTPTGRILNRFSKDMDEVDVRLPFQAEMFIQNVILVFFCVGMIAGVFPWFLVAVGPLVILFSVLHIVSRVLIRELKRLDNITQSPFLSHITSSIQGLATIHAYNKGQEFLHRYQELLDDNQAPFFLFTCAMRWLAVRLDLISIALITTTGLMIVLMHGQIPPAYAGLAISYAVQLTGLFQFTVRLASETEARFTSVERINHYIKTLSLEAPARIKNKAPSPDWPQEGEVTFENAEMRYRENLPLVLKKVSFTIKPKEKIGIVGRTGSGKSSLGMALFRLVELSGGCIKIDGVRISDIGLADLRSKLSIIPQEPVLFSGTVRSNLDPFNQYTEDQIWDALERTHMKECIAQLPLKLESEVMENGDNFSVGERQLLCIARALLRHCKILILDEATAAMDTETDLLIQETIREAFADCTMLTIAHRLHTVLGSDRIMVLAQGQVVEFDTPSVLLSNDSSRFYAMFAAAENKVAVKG
inactive: [1] -0.075 | [2] 0.027 | [3] 0.023 | [4] -0.028 | [5] 0.024 | [6] -0.031 | [7] -0.069 | [8] -0.003 | [9] 0.028 | [10] 0.075 | [11] 0.107 | [12] -0.028 | [13] 0.007 | [14] 0.002 | [15] -0.02 | [16] 0.019 | [17] 0.116 | [18] -0.003 | [19] -0.039 | [20] 0.026

AAMP (UniProt Q13685)
inactive: [1] 0.072 | [2] 0.051 | [3] -0.016 | [4] -0.017 | [5] 0.023 | [6] -0.016 | [7] 0.011 | [8] 0.001 | [9] -0.004 | [10] 0.054 | [11] -0.002 | [12] 0.006 | [13] -0.017 | [14] -0.049 | [15] 0.022 | [16] -0.102 | [17] 0.054 | [18] -0.014 | [19] -0.016 | [20] -0.009

AHSA1 (UniProt O95433)
Sequence of UniProt O95433 (O95433 whole entry, looked up): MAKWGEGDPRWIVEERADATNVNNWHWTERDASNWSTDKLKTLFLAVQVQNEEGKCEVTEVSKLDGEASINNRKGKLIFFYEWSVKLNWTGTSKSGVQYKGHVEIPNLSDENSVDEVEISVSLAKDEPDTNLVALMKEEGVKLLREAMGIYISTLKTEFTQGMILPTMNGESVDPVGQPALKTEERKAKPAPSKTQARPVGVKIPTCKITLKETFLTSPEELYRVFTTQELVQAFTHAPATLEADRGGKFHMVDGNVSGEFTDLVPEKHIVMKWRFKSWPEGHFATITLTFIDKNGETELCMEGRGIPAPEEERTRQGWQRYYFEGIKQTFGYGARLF
inactive: [1] -0.085 | [3] 0.038 | [4] 0.023 | [5] 0 | [6] -0.052 | [7] 0 | [8] 0.027 | [9] -0.06 | [10] 0.038 | [11] 0.022 | [12] 0.014 | [13] -0.039 | [14] -0.003 | [15] 0 | [16] -0.061 | [17] -0.084 | [18] 0.011 | [19] 0.02 | [20] -0.008
active: [2] -0.228

ARL6IP6 (UniProt Q8N6S5)
inactive: [1] 0.154 | [2] -0.007 | [3] -0.043 | [4] -0.086 | [5] -0.074 | [6] 0.004 | [7] 0.004 | [8] 0.005 | [9] 0.029 | [10] 0.01 | [11] 0.192 | [12] 0.005 | [13] -0.082 | [14] -0.014 | [15] -0.099 | [16] -0.053 | [17] 0.009 | [18] 0.004 | [19] 0.015 | [20] -0.035

ARFIP1 (UniProt P53367)
Sequence of UniProt P53367 (P53367 whole entry, looked up): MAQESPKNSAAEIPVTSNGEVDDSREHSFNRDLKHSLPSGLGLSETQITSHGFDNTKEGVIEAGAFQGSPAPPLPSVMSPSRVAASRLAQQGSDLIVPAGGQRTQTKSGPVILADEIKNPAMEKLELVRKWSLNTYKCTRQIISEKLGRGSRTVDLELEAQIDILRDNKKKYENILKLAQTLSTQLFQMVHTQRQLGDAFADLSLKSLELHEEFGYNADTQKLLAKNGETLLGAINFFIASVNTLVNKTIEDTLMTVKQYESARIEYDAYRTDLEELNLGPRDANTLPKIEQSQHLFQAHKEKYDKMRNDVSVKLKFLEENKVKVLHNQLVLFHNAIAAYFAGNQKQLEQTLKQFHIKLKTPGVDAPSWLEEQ
active: [15] -0.351
inactive: [1] -0.008 | [2] -0.184 | [3] 0.113 | [4] -0.003 | [5] -0.101 | [6] 0.083 | [7] -0.011 | [8] 0.856 | [9] -0.053 | [10] -0.421 | [11] 0.043 | [12] -0.037 | [13] -0.031 | [14] 0.047 | [16] -0.08 | [17] -0.086 | [18] 0.075 | [19] -0.01 | [20] 0.163

ARHGAP1 (UniProt Q07960)
inactive: [1] 0.014 | [2] -0.027 | [3] 0.021 | [4] 0.013 | [5] -0.006 | [6] -0.082 | [7] -0.007 | [8] 0.03 | [9] -0.014 | [10] 0.19 | [11] -0.015 | [12] -0.03 | [13] -0.057 | [14] 0.044 | [15] -0.032 | [16] -0.046 | [17] 0.005 | [18] -0.019 | [19] 0.001 | [20] -0.014

APLP2 (UniProt Q06481)
inactive: [1] 0.076 | [2] -0.04 | [3] -0.092 | [4] 0.017 | [5] 0.089 | [6] 0.006 | [7] -0.106 | [8] -0.026 | [9] -0.004 | [10] 0.179 | [11] 0.072 | [12] 0.094 | [13] 0.011 | [14] 0.014 | [15] 0.009 | [16] -0.055 | [17] -0.082 | [18] -0.051 | [19] 0.02 | [20] 0.051

APOB (UniProt P04114)
inactive: [1] -0.235 | [2] -0.104 | [3] -0.227 | [4] -0.056 | [5] 0.004 | [6] 0.048 | [7] 0.014 | [8] 0.02 | [9] 0.116 | [10] -0.354 | [11] -0.139 | [12] -0.17 | [13] -0.014 | [14] -0.021 | [15] 0.012 | [16] 0.05 | [17] -0.197 | [18] -0.364 | [19] 0.04 | [20] -0.005

ACSL3 (UniProt O95573)
Sequence of UniProt O95573 (O95573 whole entry, looked up): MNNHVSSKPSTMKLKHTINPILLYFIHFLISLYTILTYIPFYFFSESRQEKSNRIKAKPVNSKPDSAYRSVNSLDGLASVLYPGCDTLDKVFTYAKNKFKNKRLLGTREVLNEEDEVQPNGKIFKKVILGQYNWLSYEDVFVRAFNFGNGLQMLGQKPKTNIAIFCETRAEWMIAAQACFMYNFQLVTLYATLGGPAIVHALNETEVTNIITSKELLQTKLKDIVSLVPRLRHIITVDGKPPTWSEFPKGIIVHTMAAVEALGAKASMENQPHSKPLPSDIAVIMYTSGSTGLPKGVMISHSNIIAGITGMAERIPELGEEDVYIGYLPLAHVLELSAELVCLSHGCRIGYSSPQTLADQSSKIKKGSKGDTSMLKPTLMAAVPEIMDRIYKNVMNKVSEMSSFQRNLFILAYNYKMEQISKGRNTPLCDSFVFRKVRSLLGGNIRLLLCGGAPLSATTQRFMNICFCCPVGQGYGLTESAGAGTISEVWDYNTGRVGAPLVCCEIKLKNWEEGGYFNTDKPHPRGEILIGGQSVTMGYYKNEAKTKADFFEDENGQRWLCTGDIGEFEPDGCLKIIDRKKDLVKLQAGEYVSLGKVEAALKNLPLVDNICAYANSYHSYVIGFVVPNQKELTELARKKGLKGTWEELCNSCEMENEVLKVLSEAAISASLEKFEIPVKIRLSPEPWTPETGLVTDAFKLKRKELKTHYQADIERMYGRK
active: [2] -0.23 | [8] 0.642
inactive: [1] -0.062 | [3] 0.022 | [4] 0.048 | [5] -0.049 | [6] -0.042 | [7] 0.024 | [9] -0.036 | [10] -0.1 | [11] 0 | [12] -0.014 | [13] -0.037 | [14] -0.022 | [15] -0.008 | [16] -0.043 | [17] -0.002 | [18] 0.041 | [19] 0.008 | [20] -0.01

ADRM1 (UniProt Q16186)
inactive: [1] 0.122 | [2] 0.197 | [3] 0.024 | [4] -0.083 | [5] 0.04 | [6] -0.013 | [7] -0.006 | [8] 0 | [9] 0.045 | [10] 0.062 | [11] -0.086 | [12] -0.091 | [13] 0.042 | [14] 0.18 | [15] -0.067 | [16] 0.087 | [17] -0.022 | [18] 0.111 | [19] 0.108 | [20] 0.017

AKR1C3 (UniProt P42330)
inactive: [1] 0.011 | [2] 0.009 | [3] -0.01 | [4] 0 | [5] 0.131 | [6] -0.247 | [7] 0.067 | [8] -0.06 | [9] -0.127 | [10] 0.214 | [11] 0.05 | [12] 0.093 | [13] -0.054 | [14] 0.044 | [15] 0.188 | [16] 0.222 | [17] 0.061 | [18] 0.424 | [19] -0.081 | [20] 0.007

BCL9L (UniProt Q86UU0)
Sequence of UniProt Q86UU0 (Q86UU0 whole entry, looked up): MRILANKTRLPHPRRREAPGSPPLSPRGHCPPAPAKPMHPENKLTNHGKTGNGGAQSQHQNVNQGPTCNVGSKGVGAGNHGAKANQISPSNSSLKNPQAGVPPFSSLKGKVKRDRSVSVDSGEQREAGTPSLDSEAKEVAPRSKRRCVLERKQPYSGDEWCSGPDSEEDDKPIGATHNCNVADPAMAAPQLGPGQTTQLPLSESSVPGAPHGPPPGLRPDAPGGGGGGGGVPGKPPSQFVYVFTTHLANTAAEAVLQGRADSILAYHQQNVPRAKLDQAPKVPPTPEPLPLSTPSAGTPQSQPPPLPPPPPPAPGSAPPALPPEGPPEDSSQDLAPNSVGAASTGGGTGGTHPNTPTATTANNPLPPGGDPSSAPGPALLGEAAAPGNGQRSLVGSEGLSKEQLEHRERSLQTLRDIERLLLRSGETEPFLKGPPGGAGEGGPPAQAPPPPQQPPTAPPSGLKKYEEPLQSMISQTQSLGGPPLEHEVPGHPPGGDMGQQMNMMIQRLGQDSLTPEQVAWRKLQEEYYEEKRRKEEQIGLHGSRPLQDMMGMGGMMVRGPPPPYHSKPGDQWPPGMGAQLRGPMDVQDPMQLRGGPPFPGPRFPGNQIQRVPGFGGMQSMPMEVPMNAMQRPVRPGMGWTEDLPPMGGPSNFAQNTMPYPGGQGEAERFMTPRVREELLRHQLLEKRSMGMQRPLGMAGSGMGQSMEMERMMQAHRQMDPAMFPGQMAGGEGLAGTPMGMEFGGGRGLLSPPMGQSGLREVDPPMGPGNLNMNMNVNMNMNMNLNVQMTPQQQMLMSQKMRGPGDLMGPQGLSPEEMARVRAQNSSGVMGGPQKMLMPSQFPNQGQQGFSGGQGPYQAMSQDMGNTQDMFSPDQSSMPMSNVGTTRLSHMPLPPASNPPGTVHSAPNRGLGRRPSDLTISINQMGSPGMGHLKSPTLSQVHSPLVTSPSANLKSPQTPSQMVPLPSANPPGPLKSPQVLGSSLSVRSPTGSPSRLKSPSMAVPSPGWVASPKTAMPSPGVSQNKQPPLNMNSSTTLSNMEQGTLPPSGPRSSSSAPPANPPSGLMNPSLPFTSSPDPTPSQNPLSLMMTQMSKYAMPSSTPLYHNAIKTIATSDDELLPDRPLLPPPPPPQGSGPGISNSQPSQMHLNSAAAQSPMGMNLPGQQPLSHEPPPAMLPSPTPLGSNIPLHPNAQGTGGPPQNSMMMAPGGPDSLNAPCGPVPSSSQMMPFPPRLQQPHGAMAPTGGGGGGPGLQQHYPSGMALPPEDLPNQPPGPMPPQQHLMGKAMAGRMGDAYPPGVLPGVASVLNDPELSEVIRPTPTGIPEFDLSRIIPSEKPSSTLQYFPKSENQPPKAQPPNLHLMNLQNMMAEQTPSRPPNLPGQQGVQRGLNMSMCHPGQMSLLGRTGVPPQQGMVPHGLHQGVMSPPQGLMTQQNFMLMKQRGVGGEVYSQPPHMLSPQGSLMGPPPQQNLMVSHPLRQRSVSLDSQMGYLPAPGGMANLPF
inactive: [1] 0 | [2] 0.036 | [3] 0.044 | [4] 0.038 | [5] 0.04 | [6] -0.024 | [7] -0.003 | [8] 0.088 | [9] -0.023 | [10] -0.019 | [11] -0.042 | [12] 0.042 | [13] -0.012 | [14] 0.053 | [15] -0.017 | [16] -0.014 | [17] 0.026 | [18] -0.092 | [19] -0.033 | [20] 0.069
